The values that follow come from PMC5700166.

Test in all cases: protein-binding microarray (PBM); PBM: ~300 nM protein, 6 mM HEPES pH 7.8, 80 mM KCl, 0.5 mM EDTA, 0.5 mM EGTA, 6% glycerol, 35 ng/ul poly-dIdC, 1% milk, 1 h, room temperature; Ap Aiptasia and Nv Nematostella (sea anemones) / Co Capsaspora / Aq Amphimedon (sponge) / Dm Drosophila / Hu human; RHD is the Rel homology domain; high values mean tight binding
Common to all, as to details: dsDNA, one strand shown

For one assay, the target named is T1, GST-Ap-NF-kB RHD (Exaiptasia pallida (Aiptasia), UniProt A0A913YAJ5 2-422).
T1 sequence: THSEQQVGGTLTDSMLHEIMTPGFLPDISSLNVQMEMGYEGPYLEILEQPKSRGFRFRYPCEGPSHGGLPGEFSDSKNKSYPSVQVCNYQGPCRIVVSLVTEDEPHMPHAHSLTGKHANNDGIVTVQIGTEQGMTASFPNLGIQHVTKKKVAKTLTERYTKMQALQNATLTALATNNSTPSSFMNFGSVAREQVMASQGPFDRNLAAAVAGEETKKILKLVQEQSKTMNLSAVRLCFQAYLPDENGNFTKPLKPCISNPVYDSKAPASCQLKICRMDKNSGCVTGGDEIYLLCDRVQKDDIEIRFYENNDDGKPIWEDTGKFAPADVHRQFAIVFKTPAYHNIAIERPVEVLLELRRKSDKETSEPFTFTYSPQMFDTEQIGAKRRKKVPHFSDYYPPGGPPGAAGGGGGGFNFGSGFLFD

Assay [1] concerns the target T2, GST-Nv-NF-kB (Cys allele) (Nematostella vectensis, UniProt E5G601 2-411).
T2 sequence: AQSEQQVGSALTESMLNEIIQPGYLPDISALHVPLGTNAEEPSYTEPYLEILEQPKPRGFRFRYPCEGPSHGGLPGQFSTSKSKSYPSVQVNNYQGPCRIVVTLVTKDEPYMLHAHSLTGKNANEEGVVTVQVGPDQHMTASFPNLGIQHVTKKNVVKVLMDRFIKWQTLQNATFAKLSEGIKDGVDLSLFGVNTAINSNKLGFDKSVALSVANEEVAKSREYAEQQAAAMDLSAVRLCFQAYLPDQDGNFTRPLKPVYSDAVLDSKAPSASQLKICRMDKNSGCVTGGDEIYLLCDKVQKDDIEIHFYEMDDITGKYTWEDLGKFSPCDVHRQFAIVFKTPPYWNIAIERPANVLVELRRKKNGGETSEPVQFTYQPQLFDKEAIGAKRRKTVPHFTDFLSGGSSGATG

Another assay has as its target T3, GST-Co-NF-kB (Capsaspora owczarzaki, UniProt F1ARL5 200-546).
T3 sequence: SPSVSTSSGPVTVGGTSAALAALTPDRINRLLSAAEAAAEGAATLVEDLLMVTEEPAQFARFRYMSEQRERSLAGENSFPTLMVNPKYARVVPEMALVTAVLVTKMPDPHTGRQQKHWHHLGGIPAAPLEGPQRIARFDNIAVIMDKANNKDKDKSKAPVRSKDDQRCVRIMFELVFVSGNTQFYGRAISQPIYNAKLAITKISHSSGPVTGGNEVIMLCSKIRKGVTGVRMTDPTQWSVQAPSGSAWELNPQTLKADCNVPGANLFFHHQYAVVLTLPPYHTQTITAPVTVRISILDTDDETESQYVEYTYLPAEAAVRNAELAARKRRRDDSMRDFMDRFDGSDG

The next assay has as its target T4, GST-Dm-Relish (Drosophila melanogaster, UniProt Q94527 99-473).
T4 sequence: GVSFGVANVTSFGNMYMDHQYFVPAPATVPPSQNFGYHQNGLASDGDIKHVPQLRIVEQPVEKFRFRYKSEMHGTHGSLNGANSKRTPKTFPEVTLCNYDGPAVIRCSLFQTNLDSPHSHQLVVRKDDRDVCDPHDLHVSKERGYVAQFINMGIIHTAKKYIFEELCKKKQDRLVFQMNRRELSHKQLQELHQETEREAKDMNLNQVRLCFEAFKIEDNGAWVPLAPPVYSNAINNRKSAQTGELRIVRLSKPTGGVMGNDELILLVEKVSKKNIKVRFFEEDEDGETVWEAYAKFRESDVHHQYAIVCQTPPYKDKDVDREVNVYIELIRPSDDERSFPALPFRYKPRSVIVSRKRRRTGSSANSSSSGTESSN

The target of the next assay is T5, GST-Aq-NF-kB (Amphimedon queenslandica, UniProt A9Y5G7 2-389).
T5 sequence: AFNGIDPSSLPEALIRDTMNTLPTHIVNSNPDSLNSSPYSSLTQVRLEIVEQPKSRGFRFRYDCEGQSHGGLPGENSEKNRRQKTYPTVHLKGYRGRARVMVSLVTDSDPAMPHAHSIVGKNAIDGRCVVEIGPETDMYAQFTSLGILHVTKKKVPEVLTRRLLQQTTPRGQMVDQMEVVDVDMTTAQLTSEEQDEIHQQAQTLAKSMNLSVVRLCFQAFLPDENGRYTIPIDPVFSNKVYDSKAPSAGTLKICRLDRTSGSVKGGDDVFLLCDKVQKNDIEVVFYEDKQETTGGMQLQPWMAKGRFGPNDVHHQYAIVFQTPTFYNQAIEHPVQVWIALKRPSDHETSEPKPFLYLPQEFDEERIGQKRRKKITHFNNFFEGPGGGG

Take “CCGATTAACATCAGGGGCAACCCTGATGTTAATCGGGTCTTGATTCGCTTGACGCTGCTG”: the binding signal is 2.71 z-score in the assay with GST-Ap-NF-kB RHD; 2.89 z-score in assay [1]; 2.31 z-score with GST-Co-NF-kB; 3.06 z-score in the assay with GST-Dm-Relish; 5.52 z-score with GST-Aq-NF-kB.

Regarding “CCGATTAACATCACGGGGTTCCCTGATGTTAATCGGGTCTTGATTCGCTTGACGCTGCTG”, the binding signal stood at 4.82 z-score with GST-Ap-NF-kB RHD; 2.58 z-score in assay [1]; 2.51 z-score in the assay with GST-Co-NF-kB; 9.28 z-score with GST-Dm-Relish; 6.02 z-score with GST-Aq-NF-kB.

“CCGATTAACATCAGGGGAGAATATGATGTTAATCGGGTCTTGATTCGCTTGACGCTGCTG”: the binding signal with GST-Ap-NF-kB RHD was 4.99 z-score; in assay [1], 5.42 z-score; with GST-Co-NF-kB it was 7.41 z-score; with GST-Dm-Relish, 1.73 z-score; with GST-Aq-NF-kB, 3.83 z-score.

Take “CCGATTAACATCAACATCCCCCCTGATGTTAATCGGGTCTTGATTCGCTTGACGCTGCTG”: the binding signal turned out to be 5.64 z-score with GST-Ap-NF-kB RHD; 5.25 z-score in assay [1]; 5.48 z-score with GST-Co-NF-kB; 5.72 z-score in the assay with GST-Dm-Relish; 5.23 z-score in the assay with GST-Aq-NF-kB.

As for “CCGATTAACATCAAACTTTCCCATGATGTTAATCGGGTCTTGATTCGCTTGACGCTGCTG”, the binding signal with GST-Ap-NF-kB RHD was 3.24 z-score; in assay [1], 4.83 z-score; with GST-Co-NF-kB, 4.07 z-score; with GST-Dm-Relish, 1.39 z-score; with GST-Aq-NF-kB, 5.27 z-score.

As for “CCGATTAACATCAATACACCCCCTGATGTTAATCGGGTCTTGATTCGCTTGACGCTGCTG”, the binding signal in the assay with GST-Ap-NF-kB RHD came out at 3.75 z-score; in assay [1], 2.95 z-score; in the assay with GST-Co-NF-kB, 4.19 z-score; with GST-Dm-Relish it was 3.33 z-score; with GST-Aq-NF-kB, 3.5 z-score.

For “CCGATTAACATCAGGGGTGGGAATGATGTTAATCGGGTCTTGATTCGCTTGACGCTGCTG”, the binding signal was 2.31 z-score with GST-Ap-NF-kB RHD; 2.09 z-score in assay [1]; 3.75 z-score with GST-Co-NF-kB; 2.17 z-score in the assay with GST-Dm-Relish; 2.94 z-score with GST-Aq-NF-kB.

Consider “CCGATTAACATCACCCCTCCCCCTGATGTTAATCGGGTCTTGATTCGCTTGACGCTGCTG”, for which the binding signal with GST-Ap-NF-kB RHD was found to be 4.84 z-score; in assay [1] it was 3.91 z-score; with GST-Co-NF-kB it was 4.73 z-score; with GST-Dm-Relish, 3.78 z-score; with GST-Aq-NF-kB it was 4.12 z-score.

Turning to “CCGATTAACATCATTCGGGAAAATGATGTTAATCGGGTCTTGATTCGCTTGACGCTGCTG”, the binding signal with GST-Ap-NF-kB RHD was determined as 1.48 z-score; in assay [1], 3.97 z-score; with GST-Co-NF-kB it was 3.01 z-score; with GST-Dm-Relish, 1.3 z-score; in the assay with GST-Aq-NF-kB, 2.01 z-score.

“CCGATTAACATCACGGGGAGTCCTGATGTTAATCGGGTCTTGATTCGCTTGACGCTGCTG”: the binding signal came out at 7.06 z-score with GST-Ap-NF-kB RHD; 3.95 z-score in assay [1]; 4.24 z-score with GST-Co-NF-kB; 8.09 z-score with GST-Dm-Relish; 5.02 z-score in the assay with GST-Aq-NF-kB.

On to “CCGATTAACATCAGGAGTCCCCATGATGTTAATCGGGTCTTGATTCGCTTGACGCTGCTG”, for which the binding signal was found to be 6.21 z-score in the assay with GST-Ap-NF-kB RHD; 4.39 z-score in assay [1]; 2.23 z-score in the assay with GST-Co-NF-kB; 7.3 z-score in the assay with GST-Dm-Relish; 4.27 z-score with GST-Aq-NF-kB.

“CCGATTAACATCAGGGACACCCCTGATGTTAATCGGGTCTTGATTCGCTTGACGCTGCTG”: the binding signal in the assay with GST-Ap-NF-kB RHD is 6.11 z-score; in assay [1], 4.44 z-score; with GST-Co-NF-kB, 3.39 z-score; with GST-Dm-Relish, 7.09 z-score; with GST-Aq-NF-kB it was 6.84 z-score.

As to “CCGATTAACATCAAAGAAGCCCCTGATGTTAATCGGGTCTTGATTCGCTTGACGCTGCTG”, the binding signal with GST-Ap-NF-kB RHD came to 4.38 z-score; in assay [1], 5.52 z-score; with GST-Co-NF-kB, 1.52 z-score; in the assay with GST-Dm-Relish, 4.39 z-score; with GST-Aq-NF-kB it was 5.13 z-score.
